Out of some 340,000 compounds screened, about 2,000 (0.59%) were called active. For the sample, actives were picked, then their nearest neighbours and some compounds at random. A number with no mark means an inactive call. Cut-off read from the data, not from the text of the source: active = activation mostly above about 9.5% (no sharp cut-off); inactive = mostly below about 7.6%.

The text below walks through data of PubChem BioAssay AID504692 (The Scripps Research Institute Molecular Screening Center, 2011).

For the experiment, the target named is 5-hydroxytryptamine receptor 5A (Homo sapiens) (UniProt P47898). Put plainly: HTR5A agonists in luminescence cell assay, primary screen, counter-screen for OPRM1-OPRD1 heterodimer agonist project, full-deck HTS (AID 504692).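 Note: 0% = cells with vehicle only and 100% = reference agonist.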 The following applies: cell-based, at 9.3 µM, stronger effect = higher value.
Sequence of 5-hydroxytryptamine receptor 5A (Homo sapiens) (P47898 whole entry, looked up): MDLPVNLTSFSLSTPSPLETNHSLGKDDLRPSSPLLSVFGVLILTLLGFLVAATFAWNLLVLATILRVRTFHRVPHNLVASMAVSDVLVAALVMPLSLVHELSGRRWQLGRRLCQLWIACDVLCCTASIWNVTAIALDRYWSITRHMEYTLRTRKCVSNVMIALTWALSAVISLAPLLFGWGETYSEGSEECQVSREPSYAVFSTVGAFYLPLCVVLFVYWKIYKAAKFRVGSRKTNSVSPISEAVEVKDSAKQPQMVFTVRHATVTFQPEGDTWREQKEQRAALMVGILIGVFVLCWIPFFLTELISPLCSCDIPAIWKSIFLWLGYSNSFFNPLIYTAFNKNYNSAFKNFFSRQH
In the case of `COc1ccc(C)cc1S(=O)(=O)NCCc1ccccc1`, the activation was 1.84%.

`CCn1nnc(NC(=O)c2cc(Cl)c(OC)c(Cl)c2)n1`: the activation was -6.18%.

Consider `CCSc1nc(-c2ccc(OC)cc2)cc(-c2ccc(OC)cc2)c1C#N`, for which the activation was 0.07%.

For `O=C(CCCCCn1c(=O)[nH]c2ccccc2c1=O)NCCc1c[nH]c2ccccc12`, the activation was 12.7% (active).

As to `COc1ccc(C/C(N)=N/OC(=O)c2ccco2)cc1OC`, the activation was 1.65%.

For the compound `COc1cccc(CCNC(=O)COc2cccc3c2OC(C)(C)C3)c1`, the activation is 10.4% (active).

Take `COc1ccc(CCNC(=O)CC2SC(=Nc3cc(C)cc(C)c3)NC2=O)cc1OC` (stereo unspecified): the activation was 1.71%.

Turning to `Cc1ccc(S(=O)(=O)N2CCN(C(=O)COC(=O)/C=C/c3cccc(Cl)c3)CC2)c(C)c1`, the activation was 8.67%.

On to `N=c1c2c3c(sc2ncn1CCCN1CCOCC1)CCCCC3`, for which the activation is 6.44%.

As to `CC1CCN(S(=O)(=O)c2nnc(NC(=O)COc3ccccc3F)s2)CC1`, the activation was 18.1% (active).

`O=C(CSc1nnc(-c2ccc([N+](=O)[O-])cc2)o1)Nc1ccccn1`: the activation is 0.96%.

In the case of `CCOc1cc(N2CCOCC2)c(OCC)cc1NC(=O)c1ccc(C)s1`, the activation is 0.66%.

On to `Cc1c(OC(C)C(=O)NCC2CCC(C(=O)O)CC2)ccc2c1oc(=O)c1ccccc12` (stereo unspecified), for which the activation was 1%.

Turning to `O=C(CCC(=O)c1cccs1)Nc1nc2ccccc2s1`, the activation was 6.03%.

Regarding `Cc1ccc(C(=O)N/C(=C/c2ccco2)C(=O)NCCc2c[nH]c3ccccc23)cc1C`, the activation was 20.3% (active).

For the compound `O=C(NC(Cc1c[nH]c2ccccc12)C(=O)O)/C(=C/c1ccco1)NC(=O)c1ccccc1` (stereo unspecified), the activation is 0.55%.

As to `C/C(=N\NC(=O)CSc1nc2ccccc2c(=O)n1-c1ccccc1C)c1cccs1`, the activation was 9.42%.

For the compound `CCOC(=O)C1=C(O)/C(=C/c2ccc(OCC(=O)Nc3ccc(C)cc3)cc2)N=C1C`, the activation was 23.3% (active).

In the case of `CC(=O)c1cccc(NC(=O)C2CCN(C(=O)c3ccccc3Cl)CC2)c1`, the activation is 1.54%.

Consider `CC(=O)c1c(C)[nH]c(C(=O)OCC(=O)Nc2c(C)n(C)n(-c3ccccc3)c2=O)c1C`, for which the activation was 1.57%.

Consider `CCOC(=O)c1[nH]c(C)c(C(=O)OCC(=O)N2c3ccccc3CC2C)c1C` (stereo unspecified), for which the activation is -1.22%.

In the case of `COc1cc(SC#N)ccc1N=Cc1c(C)[nH]n(-c2ccc(C)cc2)c1=O`, the activation was 11.4% (active).

Take `O=C(Cc1ccc(Br)cc1)N1CCN(c2ccccn2)CC1`: the activation was 0.82%.

As for `CCOc1ccc(CNC(=O)C2CCCN(c3nnc(C)c4c(C)n(-c5ccccc5)nc34)C2)cc1` (stereo unspecified), the activation is 7.35%.

Consider `Cc1cnc(C(=O)N2CCCC(N3CCN(c4ccccc4F)CC3)C2)cn1` (stereo unspecified), for which the activation was 5.27%.

Take `CCSc1nnc(-c2cc3c(s2)-c2ccccc2CC3)o1`: the activation is -1.94%.
